This is part of a sample that, as a whole, favours compounds with a hit. Of some 83,000 tested, about 20% had one in any assay.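 Single-dose data. Exposure time 48 hours. Values below 10 considered active.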 Unmarked numbers belong to inactive results. The source made the active and inactive calls.

We go through 14 molecules from PubChem BioAssay (NCI).

Holding throughout (test): NCI-60 one-dose screen, 48 h (100 = growth as untreated, 0 = no growth, -100 = all killed)
Holding throughout (conditions): 10 µM

For assay [1], the system named is DU-145 prostate.
Assay [2] has as its system K-562 leukemia.
In assay [3] the test system is MALME-3M melanoma.
The subject of assay [4] is MDA-MB-231 breast.
In assay [5] the test system is RXF 393 renal.
The subject of assay [6] is SF-268 CNS.
The test system of assay [7] is SF-295 CNS.
Assay [8] has as its system SF-539 CNS.
Assay [9] deals with UACC-257 melanoma.
The subject of assay [10] is M14 melanoma.

Turning to `COCCNCC(O)Cn1c2ccc(Cl)cc2c2cc(Cl)ccc21` (stereo not given), the growth is 7.48% (active) in assay [1]; -17.1% (active) in assay [2]; -86.3% (active) in [3]; -33.1% (active) in assay [4]; 3.52% (active) in assay [5]; 7.96% (active) in assay [6]. Moreover, the growth was -6.61% (active) in assay [7], -85% (active) in assay [8], -81% (active) in assay [9] and -87.4% (active) in assay [10].

As to `O=C(Nc1cccc(-c2nc3ccccc3[nH]2)c1)c1cccc(NC(=O)c2ccco2)c1`, the growth in [1] is 103%; in [2], 2.96% (active); in assay [3] it was 73.9%; in [4], 34.6%; in [5], 67.6%; in assay [6], 75.7%. Besides, the growth is 80.3% in assay [7], 64.9% in assay [8], -20.2% (active) in [9] and 3.76% (active) in [10].

Consider `CC(=O)c1ccc(NCn2nc(-c3ccc(Cl)cc3)oc2=S)cc1`, for which the growth in [1] was 109%; in assay [2], 88.1%; in assay [3] it was 114%; in [4] it was 87.8%; in assay [5], 117%; in assay [6], 109%. Also, the growth in [7] was 102%; in [8] it was 95%; in assay [9], 93%; in [10], 104%.

Consider `Cc1ccc2nc(-c3ccc(OCC(=O)N=Nc4c(O)[nH]c5ccccc45)cc3)[nH]c2c1`, for which the growth in assay [1] is 73.3%; in assay [2] it was 5.23% (active); in [3], 95.8%; in assay [4], 74.4%; in [5], 102%; in assay [6], 102%. Further, the growth in assay [7] was 97.1%; in [8] it was 100%; in assay [9] it was 103%; in [10] it was 77.3%.

With `COc1ccccc1NC1=C(N2CCCCC2)C(=O)c2ccccc2C1=O`, the growth is 105% in assay [1]; 75.5% in assay [2]; 96.9% in [3]; 83% in assay [4]; 67.1% in assay [5]; 88.8% in assay [6]. In addition, the growth was 67.1% in assay [7], 93.6% in assay [8], 76.7% in assay [9] and 89.9% in assay [10].

With `COc1nc2c(c(=O)[nH]1)C(c1ccc(Oc3ccnc4cc(Cl)ccc34)c(OC)c1)C=C(c1cc(OC)c(OC)c(OC)c1)N2` (stereo not given), the growth in [1] is 95.1%; in assay [2], 87.8%; in assay [3] it was 109%; in [4], 80.8%; in assay [5] it was 106%; in assay [6], 103%. The growth in assay [7] was 99.1%; in assay [8] it was 108%; in [9], 92.2%; in assay [10], 98.8%.

In the case of `CCNC1(NC#N)CCCCC1`, the growth in [1] was 123%; in assay [2] it was 115%; in [3], 113%; in assay [4], 107%; in assay [5], 108%; in assay [6] it was 112%. Moreover, the growth in assay [7] is 97.7%; in assay [8], 105%; in [9], 85.1%; in assay [10], 99%.

As to `Cc1cc(C)c(/C=C2\C(=O)Nc3ccc(NC(=O)CCCCCCC(=O)NO)cc32)[nH]1`, the growth is 19.3% in assay [1]; 22.7% in assay [2]; 18.7% in [3]; 12% in assay [4]; 19.1% in assay [5]; 22.8% in [6]. Moreover, the growth is 30% in [7], 15% in assay [8], 0.0206% (active) in assay [9] and 18.4% in assay [10].

For the molecule `O=C(O)c1ccc(CNc2ccc(C(=O)CCl)cc2)cc1`, the growth is 101% in assay [1]; 92.1% in [2]; 111% in [3]; 104% in [4]; 78.4% in assay [5]; 109% in assay [6]. The growth in [7] is 86.1%; in assay [8], 102%; in [9], 75%; in [10], 105%.

Consider `CCNC(=S)NN`, for which the growth in assay [1] was 97.9%; in [2], 43.9%; in assay [3] it was 70.4%; in assay [4] it was 90.5%; in assay [5], 100%; in assay [6], 103%. Moreover, the growth in [7] is 89.4%; in assay [8], 100%; in [9], 56.8%; in [10], 87.2%.

Take `CC(=O)c1c(O)cc2c3c1OC(C)(C)C1CCC(C)(CC31)O2` (stereo not given): the growth in assay [1] was 104%; in [2], 90.1%; in assay [3], 93.8%; in assay [4], 106%; in assay [5], 94.8%; in assay [6], 98.3%. The growth is 90.2% in [7], 89.8% in [8], 126% in assay [9] and 92.2% in [10].

On to `COc1ccc(C(C)=O)cc1N1C(=O)C2C(C1=O)C1(c3ccccc3)C(=O)C2(c2ccccc2)C(c2ccc(C)cc2)=C1c1ccc(C)cc1` (stereo not given), for which the growth was 19.1% in [1]; 11.7% in assay [2]; 17% in assay [3]; 12.3% in assay [4]; -4.28% (active) in assay [5]; 13.8% in assay [6]. Moreover, the growth in [7] was 1.18% (active); in assay [8], 11.4%; in assay [9] it was 16.2%; in [10], -28.1% (active).

Regarding `COc1cc(C(=O)n2nc(N)c3c(C)cc(C)nc32)cc(OC)c1OC`, the growth in assay [1] is 93.3%; in assay [2], 18.2%; in assay [3] it was 89%; in assay [4], 87.7%; in assay [5], 83.2%; in [6] it was 79.1%. For the same molecule, the growth in assay [7] is 75.9%; in assay [8], 64.6%; in assay [9], 90.9%; in [10], 80.2%.

For the molecule `NC1CCC(Nc2nc(NCc3ccc(-c4cccs4)nc3)c3ncn(C4CCCC4)c3n2)CC1` (stereo not given), the growth is 8.83% (active) in [1]; -6% (active) in [2]; -74.7% (active) in [3]; -0.601% (active) in [4]; -50% (active) in [5]; -5.75% (active) in [6]. In addition, the growth in assay [7] was 0.906% (active); in [8] it was -56.7% (active); in [9], -74.6% (active); in assay [10] it was -80.6% (active).
